From ChEMBL document CHEMBL1157539, “Thousands of chemical starting points for antimalarial lead identification” (Nature, 2010) come the findings set out here.

Structures are written as SMILES.

The first assay relates to Plasmodium falciparum. The assay is described as follows: GSK_TCMDC: Inhibition of Plasmodium falciparum 3D7 in whole red blood cells, using parasite LDH activity as an index of growth. Test compounds present at 2uM. It is filed as functional.
What is called Inhibition is the share of the control response that was lost under treatment. For the compound `Cc1cc(C(=O)CN2C(=O)NC3(CCOc4ccccc43)C2=O)c(C)n1Cc1ccc(F)cc1` (stereo not given), the Inhibition amounted to 95%.
Regarding `N#Cc1cccc(NC(=O)Nc2ccc(-c3ccc(-c4nc5cc(C(F)(F)F)ccc5[nH]4)cc3)cc2)c1`, the Inhibition stood at 100%.
On the same count and under the same terms, as for `COCCNC(=O)C(CNC(=O)c1ccc2c(c1)OCO2)NC(=O)c1ccc(-c2ccccc2)cc1` (stereo not given), the figure is 90%; as for `COc1cc(Nc2nccc(-c3c(-c4cccc(NC(=O)c5c(F)cccc5F)c4)nn4ncccc34)n2)cc(OC)c1OC`, 98%; as for `N#Cc1cccc(C(=O)NC2CCN(CCCCCNC(=O)/C=C/c3ccc(Cl)c(Cl)c3)CC2)c1`, 100%.
On the same count and under the same terms, as for `CC(C)CCn1c(Sc2ccc([N+](=O)[O-])cc2C(F)(F)F)nnc1-c1ccccc1Cl`, the figure is 99%.
Compound `CCc1ccc(-n2c(NC(=O)c3ccccc3)nc3ccc(S(=O)(=O)NC(C)C(C)C)cc32)cc1` (stereo not given) gave an Inhibition of 88%.
The compound `COc1cc(Nc2ccnc3ccc(C(F)(F)F)cc23)ccc1OCCCc1ccccc1` came in with an Inhibition of 99%.
Turning to `COc1ccc2c(NN=CC=Cc3ccccc3)ccnc2c1`, the Inhibition turned out to be 100%.
Same read-out and setting: the same measure for `CO/C(=C\C=C\c1cc2cc(Cl)c(Cl)cc2[nH]1)C(=O)NCCCN1CCN(Cc2ccccc2)CC1`: 94%; for `COCCCNc1sc(S(=O)(=O)c2ccccc2)nc1S(=O)(=O)c1ccc(C)cc1`: 84%; for `CC(C)CNCc1cccc(-c2ccc(CN(CCCN3CCN(C)CC3)C(=O)CCC3CCCC3)cc2)c1.O=C(O)C(F)(F)F`: 98%.
Regarding `O=c1ccccn1CCCC1CCCCN1` (stereo not given), the Inhibition was determined as 96%.
Compound `CCc1ccc(NC(=O)C=NNC(=N)N)cc1.O=S(=O)(O)O` registered an Inhibition of 100%.
In turn, `Cc1cc2c(/C=C/C(=O)NC3CCC(CCN4CCc5ccc(C#N)cc5CC4)CC3)cccc2[nH]1.Cl` (stereo not given) came in with an Inhibition of 95%.
As to `C#CCN(Cc1cc2c(=O)[nH]c(N)nc2cc1C)c1ccc(C(=O)N[C@@H](CCC(=O)O)C(=O)O)cc1`, the Inhibition came out at 92%.
On the same count and under the same terms, the same measure for `COc1cc(Nc2nccc(N3CCC(NC(=O)Nc4cc(C)ccc4C)C3)n2)cc(OC)c1OC` (stereo not given): 91%.
`O=C(Nc1ccc2c(c1)CCN2C1CCN(Cc2cc(F)cc(F)c2F)C1)c1ccco1` (stereo not given) returned an Inhibition of 96%.
On the same count and under the same terms, as for `NCc1ccc(CNCc2ccc(-c3ccc(-c4nc5cc(C(F)(F)F)ccc5[nH]4)s3)cc2)cc1.O=C(O)C(F)(F)F`, the figure is 95%.
The same measure, in the same setting: the same measure for `CCN1CCN(c2cc(C)c3cc(NC(=O)c4ccc(Br)o4)ccc3n2)CC1`: 98%; for `COc1ccc(-n2ccnc2SCC(=O)Nc2cc(C)ccc2C)c(OC)c1`: 94%; for `CC(C)c1ccc(NC(=O)c2ccc(CN3CCCN(Cc4cccc(Cl)c4)CC3)cc2)cc1.O=C(O)C(F)(F)F`: 90%.
In the case of `C=CCn1c(=N)c(C(=O)NCc2ccc(F)cc2)cc2c(=O)n3cccc(C)c3nc21`, the Inhibition is recorded as 92%.
The same measure, in the same setting: as for `C=Cc1sc(CNCCCNc2cc(=O)c3ccccc3[nH]2)c(C)c1Br`, the figure is 94%; as for `CCC(C)NC(=O)Nc1ccc(-c2cccc(-c3nc4cccc(C)c4[nH]3)c2)cc1` (stereo not given), 100%.
On to `Cc1cc(C)c2cc(CNCCCNc3nc4ccccc4[nH]3)[nH]c2c1`, for which the Inhibition worked out at 100%.
`Nc1ccc2nc(C=Cc3ccccc3)[nH]c2c1`: the Inhibition came out at 92%.
Same read-out and setting: as for `O=C(Nc1ccc2c(c1)CCN2C1CCN(Cc2ccc(C(F)(F)F)cc2F)C1)c1ccco1` (stereo not given), the figure is 91%.
For `O=C(Nc1ccc(C(F)(F)F)cc1)c1ccc(NCCCN2CCCCCC2)c([N+](=O)[O-])c1`, the Inhibition turned out to be 100%.
As for `COc1ccc(Nc2nc(NC3CCN(C)CC3)cc(-c3ccc(OC)cc3)n2)cc1`, the Inhibition came out at 100%.
On the same count and under the same terms, the same measure for `Cc1nc2nc(N)nc(N)c2c(C)c1Cc1ccccc1Cl.Cl`: 93%; for `CCNc1cc(C(=O)N[C@@H](Cc2ccccc2)[C@H](O)CNC(CC)c2cccc(Cl)c2)cc(N2CCCCS2(=O)=O)c1.Cl` (stereo not given in full): 100%.
`CC1CC(NCCCNc2cc(=O)c3ccccc3[nH]2)c2c(Cl)c(Cl)cc(Cl)c21` (stereo not given) had an Inhibition of 87%.
With `CN1CCN(CCCN(Cc2cccc(-c3cccc(CNCc4ccc5c(c4)OCO5)c3)c2)C(=O)CCC2CCCC2)CC1.O=C(O)C(F)(F)F`, the Inhibition is reported as 98%.
Same read-out and setting: as for `Cl.N=C(N)NN=Cc1ccc2c(ccc3ccccc32)c1`, the figure is 100%; as for `Oc1ccc(Cl)cc1Nc1nc(C(F)(F)F)nc2ccccc12`, 86%.
On to `CCN1CCN(C(=O)NC(C(=O)N2CCCC(COc3ccc(Cc4ccccc4)cc3)C2)c2cccs2)C(=O)C1=O` (stereo not given), for which the Inhibition was determined as 95%.
On the same count and under the same terms, as for `CCNC(=O)Nc1ccc(-c2cnc(N)c(-c3nc4ccc(OC)cc4[nH]3)c2)cc1`, the figure is 100%; as for `O=C(O)C1Cc2c([nH]c3ccccc23)C(c2ccc(Cl)cc2Cl)N1` (stereo not given), 91%; as for `CC(C)COc1ccc(Cl)cc1Cc1nc(-c2nc3ccc(N4CCN(C)CC4)nc3[nH]2)cs1.Cl`, 99%.

For a further assay, the system named is Plasmodium falciparum. Put plainly: GSK_TCMDC: Inhibition of Plasmodium falciparum Dd2 in whole red blood cells, using parasite LDH activity as an index of growth. Test compounds present at 2uM. It is filed as functional.
`Cc1cc(C(=O)CN2C(=O)NC3(CCOc4ccccc43)C2=O)c(C)n1Cc1ccc(F)cc1` (stereo not given) came in with an Inhibition of 84%.
As to `N#Cc1cccc(NC(=O)Nc2ccc(-c3ccc(-c4nc5cc(C(F)(F)F)ccc5[nH]4)cc3)cc2)c1`, the Inhibition is 100%.
The same measure, in the same setting: as for `COCCNC(=O)C(CNC(=O)c1ccc2c(c1)OCO2)NC(=O)c1ccc(-c2ccccc2)cc1` (stereo not given), the figure is 3%; as for `COc1cc(Nc2nccc(-c3c(-c4cccc(NC(=O)c5c(F)cccc5F)c4)nn4ncccc34)n2)cc(OC)c1OC`, 97%; as for `N#Cc1cccc(C(=O)NC2CCN(CCCCCNC(=O)/C=C/c3ccc(Cl)c(Cl)c3)CC2)c1`, 0%.
Same read-out and setting: the same measure for `CC(C)CCn1c(Sc2ccc([N+](=O)[O-])cc2C(F)(F)F)nnc1-c1ccccc1Cl`: 43%; for `CCc1ccc(-n2c(NC(=O)c3ccccc3)nc3ccc(S(=O)(=O)NC(C)C(C)C)cc32)cc1` (stereo not given): 0%; for `COc1cc(Nc2ccnc3ccc(C(F)(F)F)cc23)ccc1OCCCc1ccccc1`: 51%.
Same read-out and setting: the same measure for `COc1ccc2c(NN=CC=Cc3ccccc3)ccnc2c1`: 100%.
The compound `CO/C(=C\C=C\c1cc2cc(Cl)c(Cl)cc2[nH]1)C(=O)NCCCN1CCN(Cc2ccccc2)CC1` had an Inhibition of 65%.
Take `COCCCNc1sc(S(=O)(=O)c2ccccc2)nc1S(=O)(=O)c1ccc(C)cc1`: the Inhibition is listed as 44%.
`CC(C)CNCc1cccc(-c2ccc(CN(CCCN3CCN(C)CC3)C(=O)CCC3CCCC3)cc2)c1.O=C(O)C(F)(F)F` gave an Inhibition of 89%.
For the compound `O=c1ccccn1CCCC1CCCCN1` (stereo not given), the Inhibition came out at 0%.
Still for that read-out and setting: as for `CCc1ccc(NC(=O)C=NNC(=N)N)cc1.O=S(=O)(O)O`, the figure is 3%; as for `Cc1cc2c(/C=C/C(=O)NC3CCC(CCN4CCc5ccc(C#N)cc5CC4)CC3)cccc2[nH]1.Cl` (stereo not given), 39%.
Still for that read-out and setting: the same measure for `C#CCN(Cc1cc2c(=O)[nH]c(N)nc2cc1C)c1ccc(C(=O)N[C@@H](CCC(=O)O)C(=O)O)cc1`: 74%; for `COc1cc(Nc2nccc(N3CCC(NC(=O)Nc4cc(C)ccc4C)C3)n2)cc(OC)c1OC` (stereo not given): 52%; for `O=C(Nc1ccc2c(c1)CCN2C1CCN(Cc2cc(F)cc(F)c2F)C1)c1ccco1` (stereo not given): 95%.
In the case of `NCc1ccc(CNCc2ccc(-c3ccc(-c4nc5cc(C(F)(F)F)ccc5[nH]4)s3)cc2)cc1.O=C(O)C(F)(F)F`, the Inhibition stood at 92%.
Still for that read-out and setting: as for `CCN1CCN(c2cc(C)c3cc(NC(=O)c4ccc(Br)o4)ccc3n2)CC1`, the figure is 13%; as for `COc1ccc(-n2ccnc2SCC(=O)Nc2cc(C)ccc2C)c(OC)c1`, 93%.
Consider `CC(C)c1ccc(NC(=O)c2ccc(CN3CCCN(Cc4cccc(Cl)c4)CC3)cc2)cc1.O=C(O)C(F)(F)F`, for which the Inhibition was determined as 12%.
Still for that read-out and setting: as for `C=CCn1c(=N)c(C(=O)NCc2ccc(F)cc2)cc2c(=O)n3cccc(C)c3nc21`, the figure is 11%.
On the same count and under the same terms, the same measure for `C=Cc1sc(CNCCCNc2cc(=O)c3ccccc3[nH]2)c(C)c1Br`: 35%; for `CCC(C)NC(=O)Nc1ccc(-c2cccc(-c3nc4cccc(C)c4[nH]3)c2)cc1` (stereo not given): 83%.
For `Cc1cc(C)c2cc(CNCCCNc3nc4ccccc4[nH]3)[nH]c2c1`, the Inhibition was found to be 0%.
In turn, `Nc1ccc2nc(C=Cc3ccccc3)[nH]c2c1` gave an Inhibition of 89%.
`O=C(Nc1ccc2c(c1)CCN2C1CCN(Cc2ccc(C(F)(F)F)cc2F)C1)c1ccco1` (stereo not given) registered an Inhibition of 94%.
Same read-out and setting: the same measure for `O=C(Nc1ccc(C(F)(F)F)cc1)c1ccc(NCCCN2CCCCCC2)c([N+](=O)[O-])c1`: 98%; for `COc1ccc(Nc2nc(NC3CCN(C)CC3)cc(-c3ccc(OC)cc3)n2)cc1`: 51%; for `Cc1nc2nc(N)nc(N)c2c(C)c1Cc1ccccc1Cl.Cl`: 0%.
With `CCNc1cc(C(=O)N[C@@H](Cc2ccccc2)[C@H](O)CNC(CC)c2cccc(Cl)c2)cc(N2CCCCS2(=O)=O)c1.Cl` (stereo not given in full), the Inhibition stood at 98%.
Same read-out and setting: the same measure for `CC1CC(NCCCNc2cc(=O)c3ccccc3[nH]2)c2c(Cl)c(Cl)cc(Cl)c21` (stereo not given): 52%; for `CN1CCN(CCCN(Cc2cccc(-c3cccc(CNCc4ccc5c(c4)OCO5)c3)c2)C(=O)CCC2CCCC2)CC1.O=C(O)C(F)(F)F`: 80%; for `Cl.N=C(N)NN=Cc1ccc2c(ccc3ccccc32)c1`: 68%.
In turn, `Oc1ccc(Cl)cc1Nc1nc(C(F)(F)F)nc2ccccc12` came in with an Inhibition of 63%.
The compound `CCN1CCN(C(=O)NC(C(=O)N2CCCC(COc3ccc(Cc4ccccc4)cc3)C2)c2cccs2)C(=O)C1=O` (stereo not given) returned an Inhibition of 87%.
As for `CCNC(=O)Nc1ccc(-c2cnc(N)c(-c3nc4ccc(OC)cc4[nH]3)c2)cc1`, the Inhibition is on record as 43%.
Still for that read-out and setting: as for `O=C(O)C1Cc2c([nH]c3ccccc23)C(c2ccc(Cl)cc2Cl)N1` (stereo not given), the figure is 100%; as for `CC(C)COc1ccc(Cl)cc1Cc1nc(-c2nc3ccc(N4CCN(C)CC4)nc3[nH]2)cs1.Cl`, 27%.
